# Nrf2 ARE act = activators of Nrf2 (ARE) signaling. AREc32 ARE-luciferase reporter (MCF7-derived line), luminescence, 24 h. Potency, µM (highest dose often 46.1 µM), for the others: at the highest dose activation, actives largely listed as activators. 0.31% of 410,000 active. AID 624171; note: % of control where 0% means no effect; nearly all actives have a fitted effect of over 65% in size
#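 Steps: seed AREc32_Fluc cells (1000/well, 5% FBS OPTI-MEM); incubate overnight at 37 deg C; add 23 nL compound; incubate 24 hr; add Steady-Glo; hold 30 min RT; read luminescence.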
# A549 viability = counter-screen for Nrf2 inhibitors: cytotoxicity in A549 cells; A549 ARE-Fluc cells, CellTiter-Fluor viability, 18-24 h; Potency, µM (doses to about 46 µM), for inactives: top-dose activity change, negative = cytotoxicity, most hits filed as inhibitors; 0.16% of 390,000 active; note: % is set by controls: 0 for no effect and ±100 for the full control effect
#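 A549 ARE-Fluc cells in 5% FBS OPTI-MEM, 5000 cells/well, rested 2 h then exposed to compounds in concentration-response for 18-24 h at 37 °C. Viability by CellTiter-Fluor fluorescence (Ex 405/Em 525) after 30 min; luciferase luminescence (BugLite, 15 min, RT) read afterwards.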
# ELG1 repair inh = blocks ELG1-dependent DNA repair in HEK293T cells | HEK293T ELG1-luciferase reporter, luminescence, 16 h; DNA damage induced by 5-fluorouridine | Potency, µM (highest dose often 46.1 µM), for the others: at the highest dose activity change, negative = inhibition, actives largely listed as inhibitors | 2.3% of 330,000 active; note: % is set by controls: 0 for no effect and ±100 for the full control effect; nearly all actives have a fitted effect of over 55% in size
#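 Cells (2,000 per well) received 5-fluorouridine plus test compound or DMSO and were incubated 16 hr at 37 °C, 5% CO2. Luciferase activity was read by luminescence 30 min after ONE-Glo addition; signal suppression marked inhibition of damage-induced ELG1 function.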
# Nrf2 block = inhibitors of Nrf2 signaling. A549 ARE-Fluc reporter, luciferase luminescence, 18-24 h. Potency, µM (titrated, usually from 46 µM), for the others: at the top dose activity change, negative = inhibition, usual class: inhibitors. 2.1% of 360,000 active. AID 504444; note: % is set by controls: 0 for no effect and ±100 for the full control effect; nearly all actives have a fitted effect of over 60% in size
#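 Reporter: ARE-Fluc in A549. Exposure: 18-24 h, 37 °C, 5% CO2, 5% FBS OPTI-MEM. Readouts: fluorescent cytotoxicity (CellTiter-Fluor), then luminescent Nrf2 signal after BugLite.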
# An asterisk follows results filed as active; ? = inconclusive; . = not tested or not shown; [ ] = dose if it differs, or a comment. Sampled rows, rich in hits. Any-hit rate of the full collection: about 3.7%. Calls come from the whole dose curve; as a rule, active = well fitted curve in the direction sought with a large enough effect; inconclusive = small, poorly fitted or top-dose-only effect, or another doubt; inactive = no such curve, though single readings can be large; an effect the other way counts as inactive or inconclusive. Potency is the fitted concentration of half-maximal effect.
SMILES,Nrf2 ARE act,A549 viability,ELG1 repair inh,Nrf2 block
c1ccc2c(c1)ncn2-c1ccc(-c2ccnc(-c3ccncc3)n2)cc1,0%,-16%,-29%,?
Cc1cccc(NS(=O)(=O)c2ccc3c(c2)CCN3C(=O)C2CC2)c1C,3%,-2%,.,?
Cc1cc(C(=O)NCc2cc(F)cc3c2OCOC3)nn1C,0%,0%,-7%,23%
Cc1ccc(S(=O)(=O)N2CCN(c3ncnc4sccc34)CC2)cc1C,4%,-11%,?,?
CCc1ccc2oc(-c3cc(NC(=O)c4cc(OC)c(OC)c(OC)c4)ccc3O)nc2c1,4%,-6%,.,4%
C=CC[C@@H](CC(=O)NCCO)C(=O)N[C@H](COC(=O)[C@H](CC=C)CC(=O)OC(C)(C)C)Cc1c[nH]c2ccccc12,6%,7%,-12%,8%
CCN(c1cccc(C)c1)C(CNS(=O)(=O)c1ccccc1)c1ccccc1 (stereo not drawn),0%,-18%,.,?
Cc1nc(N2CCN(Cc3ccccc3)CC2)c(C#N)c2c1COC(C)(C)C2,-1%,10%,7.3µM*,.
CC[N+](CC)(CC)CCOc1ccc(/C=C/c2ccccc2)cc1,-1%,-9%,-19%,15µM*
O=[N+]([O-])c1c(Nc2ccccn2)cc(Cl)c2nonc12,-3%,18µM*,?,?
COc1ccc(C(=O)Nc2ccc(OC)c([N+](=O)[O-])c2)cc1Br,0%,-26%,-1%,21µM*
CCN1/C(=C/c2ccc3cc(C)ccc3[n+]2CC)Sc2ccc3sccc3c21,-1%,?,.,6.5µM*
O=C(Nc1ccccc1O)C(c1ccccc1)c1ccccc1,2%,0%,4.6µM*,-1%
O=C(N/N=C/c1cc([N+](=O)[O-])ccc1O)c1ccc(COc2ccc3c(c2)CCC3)o1,2%,?,6.5µM*,-14%
O=C(O)/C=C/C(=O)Nc1ccc(Oc2ncnc3cc(Cl)ccc23)nc1,0%,0%,?,?
CCC(C)N1CC(=O)N2C(c3ccc(OC)cc3OC)c3[nH]c4ccccc4c3C[C@H]2C1=O (stereo partly drawn),1%,14%,1%,1%
Cc1ccc(C(=O)NC(=S)Nc2ccc(N3CCOCC3)cc2)cc1C,0%,-6%,10µM*,-17%
COc1ccc(CCNC(=O)COC(=O)c2cc(S(=O)(=O)N3CCCC3)ccc2O)cc1,-1%,3%,7%,8%
O=C(c1cc(S(=O)(=O)N2CCCCC2)ccc1Cl)N1CCOCC1,0%,-1%,11%,0%
Cn1nc(C(F)(F)F)c(C(=O)Nc2ccc(F)cc2F)c1Sc1cccc(Cl)c1,0%,?,-11%,18µM*
COC(CNC(=O)CNC(=S)N(Cc1ccccc1)Cc1cccs1)OC,2%,2%,7%,8%
COCC(=O)N(CCc1ccc(OC)c(OC)c1)Cc1cc2cc(C)ccc2nc1Cl,0%,-1%,16µM*,16µM*
CCc1cccc(NC(=O)C(Cc2ccccc2)n2cccc2)c1 (stereo not drawn),0%,-13%,.,21µM*
COc1ccc(-c2cc(=O)oc3c(C)c(O)ccc23)cc1,-2%,?,8.2µM*,?
COc1ccc(/C=C/C(=O)O)cc1S(=O)(=O)NCc1cccnc1,0%,0%,-3%,5%
SMILES,Nrf2 ARE act,A549 viability,ELG1 repair inh,Nrf2 block
COc1ccc(CCNc2ccc(C(=O)O)cc2[N+](=O)[O-])cc1OC,0%,-14%,10%,-19%
CCOC(=O)c1cnc2ccc(OC)cc2c1Nc1cccc(C(C)=O)c1,8%,?,.,16µM*
COc1ccc(C(NC(=O)C2CCN(Cc3ccc(Oc4ccccc4)cc3)CC2)c2ccccc2C)cn1 (stereo not drawn),0%,.,.,.
Cc1ccc(C[n+]2cc(-c3ccc(Cl)cc3)n3c2CCC3)cc1,-1%,-1%,4.6µM*,14%
CC(=O)c1c(C)oc2c1C(=O)c1ccccc1C2=O,0%,1%,12µM*,4%
CCOC(=O)c1cccc(NC(=O)Cn2ncc3c4ccccc4n(Cc4ccccc4)c3c2=O)c1,-1%,-2%,.,-8%
COc1ccc(CNC(=O)c2sc3nc4c(c(C(F)(F)F)c3c2N)CCC4)cc1OC,-1%,0%,?,23µM*
Cc1cc(Cl)ccc1OCC(=O)NCc1ccncc1,6%,6%,?,12%
CCOc1ccccc1NC(=O)CN1CCC(NC(=O)c2ccccc2C)CC1,0%,-6%,?,-15%
O=c1[nH]c2cc3c(cc2cc1CN(Cc1nnnn1CC1CCCO1)C1CCCCC1)OCO3 (stereo not drawn),0%,-14%,?,?
COc1ccc(-c2cc(C(F)(F)F)nc(-n3ccnc3C)n2)cc1,0%,2%,26µM*,-9%
NCC(=O)Nc1cccc(-c2nn3c(=O)cc(N4CCNCC4)nc3s2)c1,.,-1%,.,11%
COc1ccccc1-c1c(C(F)(F)F)oc2cc(OS(C)(=O)=O)ccc2c1=O,2%,-11%,?,8.2µM*
Cc1ccc(-c2nn3c(C)nnc3s2)cc1NC(=O)c1ccc(-c2ccc(Cl)cc2Cl)o1,-1%,21µM*,-20%,?
COc1ccc2sc(N(CCN(C)C)C(=O)/C=C/c3cccs3)nc2c1,10µM*,-1%,?,-8%
CC(C)Cc1ccc(CN2CCCC(NC(=O)CCN3CCCCC3=O)C2)cc1 (stereo not drawn),-2%,7%,7%,3%
O=C(CSc1nnc(-c2ccccc2)n1Cc1ccco1)NCc1ccc2c(c1)OCO2,0%,-16%,16µM*,-23%
Cc1cc(C)n(-c2ccc(C(=O)Nc3cccnc3Cl)cc2)n1,0%,-9%,-10%,?
Cc1ccc(NC2=C/C(=N/S(=O)(=O)c3cccs3)c3ccccc3C2=O)cc1,-3%,?,?,?
CC1(C(=O)NS(=O)(=O)c2ccc(Cl)s2)CCN1C(=O)c1ccccc1CCc1ccccc1 (stereo not drawn),0%,.,.,.
O=C(Nc1ccccc1C(=O)Nc1ccccn1)c1cc(F)c(F)cc1Cl,2%,12%,-5%,8%
Cc1cc(C(=O)N2CCN(S(=O)(=O)c3ccc(C)c(C)c3)CC2)no1,-1%,0%,0%,?
O=C(CCS(=O)(=O)c1ccccc1)Nc1ccccc1F,0%,3%,?,4%
Cc1ccc(-c2csc3ncnc(Oc4ccc5c(C)cc(=O)oc5c4)c23)cc1,0%,-2%,18µM*,-29%
Clc1nnc(NN=C2CCCC2)c2ccccc12,10µM*,-1%,25%,?
Cc1nc(NC(C)c2ccccc2)c2oc3ccccc3c2n1 (stereo not drawn),4%,-14%,?,13µM*
O=C(CSc1n[nH]c(-c2ccncc2)n1)Nc1ccc(Cl)c(Cl)c1,4%,19%,?,-22%
